Results: PubChem BioAssay (NCI)
About 79,000 compounds went through this panel and 15% of them were active in at least one assay; those are over-represented in the sample as a whole. No stated cut-off is given here; in the data, active means growth inhibition above about 70%; inactive means the rest.

Tests used:
[1] = NCI Yeast Anticancer Drug Screen. Data for the rad50 strain (AID 155);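 further: 0% = growth of vehicle-only cultures of the same strain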; settings: S. cerevisiae rad50 strain growth inhibition; at 50.0 µM; stronger effect = higher value
Summary of the method: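 A DNA repair-deficient yeast mutant serves as the test organism; compound-induced growth inhibition is calculated against vehicle-treated cells.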

[2] = NCI Yeast Anticancer Drug Screen. Data for the mec2-1 strain (AID 157); settings: S. cerevisiae mec2-1 strain, at 50.0 µM, stronger effect = higher value
Summary of the method: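 Vehicle-treated cultures served as reference for growth inhibition of compound-exposed mec2-1 yeast.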

[3] = NCI Yeast Anticancer Drug Screen. Data for the sgs1 mgt1 strain (AID 161);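 further: 0% = growth of cultures given vehicle only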; settings: S. cerevisiae sgs1 mgt1 strain, at 50.0 µM, stronger effect = higher value
Summary of the method: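 Inhibition of yeast growth, normalised to vehicle-treated controls, is reported for a strain bearing genetic alterations in DNA damage repair.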

[4] = NCI Yeast Anticancer Drug Screen. Data for the cln2 rad14 strain (AID 165);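 further: 0% = growth equal to vehicle treated cultures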; settings: S. cerevisiae cln2 rad14 strain, at 50.0 µM, stronger effect = higher value
Summary of the method: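 Each compound was tested on cln2 rad14 yeast. Inhibition of growth was calculated against vehicle-exposed controls.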

[5] = NCI Yeast Anticancer Drug Screen. Data for the bub3 strain (AID 167); settings: S. cerevisiae bub3 mutant strain, at 50.0 µM, stronger effect = higher value
Summary of the method: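 Inhibition values come from growth of compound-treated mutant yeast normalised to vehicle-treated controls.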

[6] = NCI Yeast Anticancer Drug Screen. Data for the mlh1 rad18 strain (AID 175); settings: S. cerevisiae mlh1 rad18 strain growth inhibition; at 50.0 µM; stronger effect = higher value
Summary of the method: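 Vehicle-treated cultures served as the reference for growth inhibition in a yeast strain carrying DNA damage repair alterations exposed to each compound.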

Measured: growth inhibition

O=C(N/N=C/c1ccccc1F)c1ccncc1
inactive: [1] 1.1% | [2] 5% | [3] -0.95% | [4] -24.4% | [5] -7.65% | [6] 23.9%

Nc1c(Cl)ncnc1Nc1cccc(C(F)(F)F)c1
inactive: [1] 9.9% | [2] 38.4% | [3] 53.1% | [4] 10.1% | [5] 41.6% | [6] 66.5%

O=C1OCC(Cc2ccc3c(c2)OCO3)[C@H]1Cc1ccc(O)cc1 (stereo not given in full)
inactive: [1] 1.45% | [2] -18% | [3] 17.6% | [4] 21.9% | [5] 19.3% | [6] -5.9%

Cc1ccc(C(=O)CCC(=O)OCC(=O)c2ccc(-c3ccccc3)cc2)cc1
inactive: [1] -7.95% | [2] 11.3% | [3] -1% | [4] 14.8% | [5] -6% | [6] -20.1%

COc1cccc2c1ccc1nonc12
inactive: [1] 0.05% | [2] -4.1% | [3] -2.25% | [4] -50% | [5] -19.1% | [6] 2.2%

COc1ccccc1/C=C/c1nc2ccccc2o1
inactive: [1] 47.6% | [2] 19.7% | [3] 56.1% | [4] 13.6% | [5] 59.8% | [6] 53%

OCC1OC(n2cnc3[nH]cnc(=S)c32)C(O)C1O (stereo not given)
inactive: [1] 4.3% | [2] 14.2% | [3] 0.35% | [4] 1.05% | [5] -6.35% | [6] 14.7%

CC12CS(=O)(=O)CC1O2 (stereo not given)
inactive: [1] 1.65% | [2] 3.25% | [3] 2.2% | [4] 1.9% | [5] 2.2% | [6] -13.4%

C[N+](C)([O-])Cc1ccccc1
inactive: [1] -12.9% | [2] -27.4% | [3] -19.4% | [4] -0.8% | [5] -5.2% | [6] -16.9%

CC(C)(C)CC(C)(O)C(=O)O (stereo not given)
inactive: [1] 6.9% | [2] -18.9% | [3] -15.8% | [4] -1.45% | [5] -13.5% | [6] -3.55%

COc1nc(Cl)nc(C(N)=O)c1N
inactive: [1] 7.95% | [2] 9.9% | [3] -11.5% | [4] -11.1% | [5] -2.65% | [6] -4.85%

C=CCOC(=O)Nc1ccc(S(=O)(=O)N(CCC)CCC)cc1
inactive: [1] -13.3% | [2] -33% | [3] 32% | [4] -23.4% | [5] -14.7% | [6] -17.2%

Cc1cc(C)c(C(C=O)c2ccccc2)c(C)c1 (stereo not given)
inactive: [1] 18.6% | [2] 2.85% | [3] 10.3% | [4] 17.9% | [5] 6.25% | [6] 4.45%

CCOC(=O)C(=O)C(Cc1ccccc1)C(=O)OCC (stereo not given)
inactive: [1] 0.2% | [2] -3.95% | [3] 9.75% | [4] -46.5% | [5] 11.7% | [6] -7.2%

CC(=O)CC(C)(C)c1cc(CC(C)(C)C(N)=O)on1
inactive: [1] 0.75% | [2] 0.25% | [3] 17.4% | [4] 11.2% | [5] 11.3% | [6] 17.2%

CCOC(=O)Nc1cc2c(c(N)n1)N=C(c1ccc(Cl)cc1Cl)CN2
inactive: [1] 33.4% | [2] -29.5% | [3] 25.6% | [4] -5.1% | [5] -6% | [6] -8.45%

CCC(=O)c1c(O)c2ccccc2oc1=O
inactive: [1] -21.1% | [2] 9.45% | [3] -5.2% | [4] -4.1% | [5] 11.8% | [6] 8.1%

NC(CCCCO)C(=O)O (stereo not given)
inactive: [1] -6.8% | [2] -35.8% | [3] 4.1% | [4] 23.1% | [5] -29.1% | [6] -15%

CC#Cc1c(O)c2c(c(O)c1C#CC)C(=O)c1ccccc1C2=O
inactive: [1] -1.3% | [2] -30% | [3] -25.4% | [4] -8.95% | [5] -3% | [6] -29.8%

O=C(O)C1CC(O)c2ccccc2C1c1ccccc1 (stereo not given)
inactive: [1] -2.65% | [2] -1.15% | [3] -11.4% | [4] 22.6% | [5] 5.1% | [6] -17.3%
